Laboratory results reported in PubChem BioAssay AID1671202 (University of Kansas High Throughput Screening Laboratory, 2021).
“And” between values parts separate entries of the source, which are not always exact repeats. Identical values can stand only once. The campaign covered roughly 190,000 compounds. About 6,900 (3.6%) were called active. Rule as the data show it: active = inhibition above about 50%; inactive = the rest. Many of the other results were omitted from the sample, so actives are more common in it than they were. Some structures have more than one record in an assay (separate samples or runs), and their calls can disagree.

These compounds were tested against Huntingtin (Homo sapiens) (UniProt P42858) (assay: mutant huntingtin-calmodulin interaction inhibitors – biochemical, AlphaScreen, primary screen (AID 1671202;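 also: 0% = both proteins with DMSO and 100% = one protein alone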)). Conditions: AlphaScreen His-mHTT/GST-CaM binding, luminescence; at 15 µM, stronger effect = higher value.
Sequence of Huntingtin (Homo sapiens) (P42858 whole entry, looked up, stated change not applied): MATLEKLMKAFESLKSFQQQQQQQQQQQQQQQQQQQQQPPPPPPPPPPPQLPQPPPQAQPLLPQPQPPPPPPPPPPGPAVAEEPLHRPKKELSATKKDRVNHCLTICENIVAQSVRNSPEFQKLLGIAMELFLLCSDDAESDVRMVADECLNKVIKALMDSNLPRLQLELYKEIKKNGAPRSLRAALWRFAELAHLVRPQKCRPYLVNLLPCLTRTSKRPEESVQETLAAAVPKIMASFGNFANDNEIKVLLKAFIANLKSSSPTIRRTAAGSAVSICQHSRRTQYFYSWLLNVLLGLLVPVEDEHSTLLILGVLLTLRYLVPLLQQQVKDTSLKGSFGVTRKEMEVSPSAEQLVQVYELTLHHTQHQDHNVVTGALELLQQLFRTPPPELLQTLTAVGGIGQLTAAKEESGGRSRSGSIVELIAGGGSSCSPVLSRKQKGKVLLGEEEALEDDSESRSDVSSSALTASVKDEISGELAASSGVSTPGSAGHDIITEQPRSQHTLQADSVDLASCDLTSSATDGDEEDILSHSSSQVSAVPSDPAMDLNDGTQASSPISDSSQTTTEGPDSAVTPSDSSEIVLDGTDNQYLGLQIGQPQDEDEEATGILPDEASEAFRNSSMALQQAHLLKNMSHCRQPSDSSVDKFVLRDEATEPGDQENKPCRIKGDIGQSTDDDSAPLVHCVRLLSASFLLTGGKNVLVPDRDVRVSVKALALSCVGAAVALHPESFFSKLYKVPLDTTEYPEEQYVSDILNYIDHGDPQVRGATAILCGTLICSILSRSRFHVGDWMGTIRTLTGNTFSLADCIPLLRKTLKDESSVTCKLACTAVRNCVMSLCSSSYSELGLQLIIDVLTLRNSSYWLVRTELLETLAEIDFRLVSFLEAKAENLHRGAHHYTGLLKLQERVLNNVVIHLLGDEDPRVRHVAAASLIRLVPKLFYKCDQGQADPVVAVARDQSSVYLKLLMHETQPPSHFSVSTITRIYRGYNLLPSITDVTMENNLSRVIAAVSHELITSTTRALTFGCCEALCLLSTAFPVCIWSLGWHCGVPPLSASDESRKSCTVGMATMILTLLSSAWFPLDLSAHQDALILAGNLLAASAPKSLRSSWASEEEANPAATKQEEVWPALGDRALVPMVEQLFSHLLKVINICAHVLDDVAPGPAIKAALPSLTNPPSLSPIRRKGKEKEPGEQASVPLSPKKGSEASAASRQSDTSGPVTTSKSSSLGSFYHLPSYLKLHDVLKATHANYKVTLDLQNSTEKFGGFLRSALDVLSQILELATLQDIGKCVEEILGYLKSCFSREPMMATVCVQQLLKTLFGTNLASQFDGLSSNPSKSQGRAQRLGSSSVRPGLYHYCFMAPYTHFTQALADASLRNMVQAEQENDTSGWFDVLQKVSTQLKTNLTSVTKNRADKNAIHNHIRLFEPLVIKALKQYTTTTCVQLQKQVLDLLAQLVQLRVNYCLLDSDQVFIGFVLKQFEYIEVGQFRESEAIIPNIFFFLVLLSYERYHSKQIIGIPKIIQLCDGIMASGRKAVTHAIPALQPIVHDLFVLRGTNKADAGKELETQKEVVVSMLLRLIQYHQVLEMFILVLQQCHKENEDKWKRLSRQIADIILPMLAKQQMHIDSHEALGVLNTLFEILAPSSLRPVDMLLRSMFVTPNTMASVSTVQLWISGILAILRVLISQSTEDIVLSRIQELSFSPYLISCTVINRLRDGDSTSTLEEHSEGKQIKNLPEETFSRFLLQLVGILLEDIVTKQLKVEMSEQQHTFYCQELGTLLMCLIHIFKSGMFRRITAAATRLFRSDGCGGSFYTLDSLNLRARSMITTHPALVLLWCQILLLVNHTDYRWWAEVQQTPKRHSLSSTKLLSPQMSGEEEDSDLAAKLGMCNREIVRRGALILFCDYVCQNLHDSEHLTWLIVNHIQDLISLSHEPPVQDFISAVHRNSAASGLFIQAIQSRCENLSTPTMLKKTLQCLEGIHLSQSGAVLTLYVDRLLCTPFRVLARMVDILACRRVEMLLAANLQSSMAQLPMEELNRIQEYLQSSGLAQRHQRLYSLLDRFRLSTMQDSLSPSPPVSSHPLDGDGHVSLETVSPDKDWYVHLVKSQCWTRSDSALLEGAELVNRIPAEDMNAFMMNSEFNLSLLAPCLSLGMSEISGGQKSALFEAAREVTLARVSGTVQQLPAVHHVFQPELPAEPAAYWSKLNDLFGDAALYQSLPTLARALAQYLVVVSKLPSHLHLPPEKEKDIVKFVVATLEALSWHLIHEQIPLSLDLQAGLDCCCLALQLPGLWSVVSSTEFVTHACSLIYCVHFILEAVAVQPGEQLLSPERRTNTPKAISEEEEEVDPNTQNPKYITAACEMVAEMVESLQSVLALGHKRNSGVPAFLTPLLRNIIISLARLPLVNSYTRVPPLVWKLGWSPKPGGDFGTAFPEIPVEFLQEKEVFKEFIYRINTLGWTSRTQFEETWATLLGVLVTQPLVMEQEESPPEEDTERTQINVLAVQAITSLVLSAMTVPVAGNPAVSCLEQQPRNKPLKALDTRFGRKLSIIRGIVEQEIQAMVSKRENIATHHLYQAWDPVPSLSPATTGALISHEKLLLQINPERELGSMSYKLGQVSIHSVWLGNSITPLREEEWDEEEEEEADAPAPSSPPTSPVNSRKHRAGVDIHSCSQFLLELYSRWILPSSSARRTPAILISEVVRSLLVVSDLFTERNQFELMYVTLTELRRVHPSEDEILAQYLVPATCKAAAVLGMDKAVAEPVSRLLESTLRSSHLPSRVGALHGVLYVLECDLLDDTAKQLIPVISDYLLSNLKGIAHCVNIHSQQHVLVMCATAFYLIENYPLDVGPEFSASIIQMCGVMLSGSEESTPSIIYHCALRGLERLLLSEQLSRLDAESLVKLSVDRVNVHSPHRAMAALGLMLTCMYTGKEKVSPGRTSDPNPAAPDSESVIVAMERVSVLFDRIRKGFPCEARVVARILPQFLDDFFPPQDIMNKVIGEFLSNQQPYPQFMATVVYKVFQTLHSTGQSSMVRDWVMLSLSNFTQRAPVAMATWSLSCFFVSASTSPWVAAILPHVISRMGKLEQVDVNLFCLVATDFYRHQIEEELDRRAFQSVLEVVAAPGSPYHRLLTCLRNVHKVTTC

Compound	inhibition
COc1ccc(N=Cc2ccc(Cl)c([N+](=O)[O-])c2)cc1OC	57% (active)
COc1ccc(C2CC(=O)C3=C(C2)Nc2ccccc2NC3c2cc(F)ccc2F)cc1 (stereo unspecified)	23% (inactive)
CCOc1ccc(-c2cc(C(=O)NCc3ccccn3)c3ccccc3n2)cc1	-9.8% (inactive) and 70% (active)
O=[N+]([O-])c1ccccc1/C=C/CN1CCN(C/C=C/c2ccccc2)CC1	75.3% (active)
C=CS(=O)(=O)N(Cc1nnn(Cc2ccccc2)c1Br)[C@H](C(=O)OC)C(C)C	-13.3% (inactive)
CCOc1cccc(-c2cc(C(=O)NCCN3CCOCC3)c3ccccc3n2)c1	11.4% (inactive)
Cc1nc(N=C(N)N)nc2c(C)cccc12	25.3% (inactive)
Cc1cc(C(=O)Nc2ccccc2)nc2ccnn12	-10.8% (inactive)
O=C1OC(c2cccc(Br)c2)=N/C1=C\c1ccc(I)cc1	5% (inactive)
COc1ccc(C2CC(=O)C3=C(C2)Nc2ncnn2C3c2cccc(OC)c2OC)cc1 (stereo unspecified)	10.8% (inactive)
COc1cccc(C=C2Oc3c(ccc(O)c3CN3CC4CC(C3)c3cccc(=O)n3C4)C2=O)c1 (stereo unspecified)	32.3% (inactive)
COc1ccc(C(=O)Oc2ccc3c(=O)c(Oc4ccccc4OC)coc3c2)cc1	0.8% (inactive)
O=C(Cc1ccccc1)ON=C1C=CC(=NOC(=O)c2ccccc2)C=C1	14% (inactive)
CC1CN(C(=O)COc2cccc3c2OC(C)(C)C3)CC(C)O1 (stereo unspecified)	1.8% (inactive)
CC1(C)CC(=O)c2sc(NC(=O)C(C)(C)Oc3ccc(Cl)cc3)nc2C1	-1% (inactive)
O=C(NCc1ccccn1)C1CC(=O)N(CCc2c[nH]c3ccc(F)cc23)C1 (stereo unspecified)	46.9% (inactive)
COc1cc(CN2CCN(CCO)CC2)c([N+](=O)[O-])cc1OC	1.8% (inactive)
COc1ccc(N2C(=O)CSC2c2c(F)cccc2Cl)c(OC)c1 (stereo unspecified)	1% (inactive)
Cc1ccc2c(c1)NC1(CCN(C(=O)c3ccccc3)CC1)c1cccn1-2	84.3% (active)
COc1ccccc1OCC(=O)Nc1c2c(nn1-c1ccc(F)cc1)CS(=O)(=O)C2	-5.8% (inactive)
O=C1c2ccccc2-c2onc3c(N4CCCC4)ccc1c23	64% (active)

Compound	inhibition
C=CCNC(=O)c1cc(=O)[nH]c2c(Cl)cccc12	2.2% (inactive)
COc1ccc(N=Cc2cc(Cl)cc(Cl)c2O)cc1OC	4% (inactive)
CSc1ccc(C2C=C(c3cccs3)Nc3nnnn32)cc1 (stereo unspecified)	2% (inactive)
Cc1ccc(C(=O)N2CCC(n3cnnc3-c3ccccc3)C2)cn1 (stereo unspecified)	-1.7% (inactive)
COc1ccc(Nc2nc(Cl)nc(NCCN3CCOCC3)n2)c(OC)c1	4% (inactive)
O=[N+]([O-])c1ccc(SCCO)c2ncccc12	6% (inactive)
CCCCN(CC)S(=O)(=O)c1ccc(Cl)cc1	-36.2% (inactive)
Cc1cc(Nc2ccccc2)nc(N)n1	0.7% (inactive)
O=C(Cn1ncn2nc(-c3ccc(Cl)cc3)cc2c1=O)Nc1ccccc1C(F)(F)F	-7.9% (inactive)
CCCC(=O)NC(c1ccccc1OC)c1cc([N+](=O)[O-])c2cccnc2c1O (stereo unspecified)	100% (active)
O=C(CSc1oc(-c2ccco2)nc1S(=O)(=O)c1ccccc1)Nc1ccc(F)cc1	6% (inactive)
CC1CC(C)CN(CC(O)COc2ccc(C34CC5CC(CC(C5)C3)C4)cc2)C1 (stereo unspecified)	65.1% (active)
Cc1cc2[nH]c(C(=O)Nc3cc(F)c(F)c(F)c3)c(CN(C)C)c2s1	8.9% (inactive)
COc1ccccc1NC(=O)CC(C)c1ccccc1 (stereo unspecified)	-7.2% (inactive)
N#CCn1cccc1-c1nc(-c2ccncc2)no1	38.7% (inactive)
COc1ccc(NC(=O)C2CC(=O)N(c3ccc4oc(C)nc4c3)C2)cc1 (stereo unspecified)	2.03% (inactive)
O=C(CCS(=O)(=O)c1ccc(Br)s1)Nc1ccc(F)cc1	-1% (inactive)
Cc1cccc(OCC(O)CNC2CCCC2)c1 (stereo unspecified)	-1.4% (inactive)
CC(=O)Nc1ccc(NC(=O)c2ccc(N(C)C)cc2)cc1	5.9% (inactive)
Cn1nc(-c2nnc(-c3ccccc3Cl)o2)c2c1CCN(C(=O)CCc1ccccc1)C2	76.5% (active)
O=c1c(-c2ccc3c(c2)OCCO3)c(C(F)(F)F)oc2cc(O)cc(O)c12	54.5% (active)

Compound	inhibition
Cn1c(C(=O)NCc2ccco2)cc2c1CCN(Cc1ccc(F)cc1)C2	40.4% (inactive)
COc1cccc(OC)c1OCCOc1cccc(Cl)c1Cl	-101% (inactive)
COc1ccc(N2C(=O)CC(Nc3ccc(OC(F)(F)F)cc3)C2=O)cc1 (stereo unspecified)	-4% (inactive)
O=C(O)c1ccccc1-c1ccccc1C(=O)Nc1cccc2cccnc12	8.7% (inactive)
CCN(CC)c1ccc(Nc2nc(-c3sc(C)nc3C)cs2)cc1	96.7% (active)
COc1ccc(OCc2noc(-c3cccc(F)c3)n2)cc1	-9.7% (inactive)
CCOc1cccc2c1OC1(CCCCC1)N1N=C(c3cccnc3)CC21 (stereo unspecified)	27% (inactive)
COc1ccc(C2=NOC(C(=O)N3CCN(c4ccccc4)CC3)C2)cc1 (stereo unspecified)	-6.03% (inactive)
O=c1cc(-c2ccccc2F)oc2ccc(Cl)cc12	-8.7% (inactive)
COc1cc(CN2CCCN(C)CC2)c([N+](=O)[O-])cc1OC	-0.1% (inactive)
CC(C)Cn1cc(C(=O)NC2CCCCCC2)c2c3ccccc3n(C)c2c1=O	1% (inactive)
C=CCOc1ccc(/C=C2\SC(=O)N(c3ccccc3)C2=O)cc1OC	3% (inactive)
CCCCN=C(C(=O)Nc1ccc(Cl)c(C(F)(F)F)c1)c1ccccc1NC(C)=O	0% (inactive)
Cc1cc(C2CCCN2C(=O)c2cc(-c3ccccc3F)no2)no1 (stereo unspecified)	-0.13% (inactive)
COc1ccccc1C1(CCNCc2ccc3c(c2)OCO3)CCOC(C)(C)C1 (stereo unspecified)	3.46% (inactive)
O=C(N1CCOCC1)[n+]1ccc(/C=C/c2ccc(Cl)cc2)cc1	8% (inactive)
COc1ccc(C2CC(O)(c3ccccc3)Oc3cc(C)cc(C)c32)cc1 (stereo unspecified)	77.7% (active)
Cc1ccc(CN2CCCn3nc(C(=O)NCc4ccccc4Cl)cc3C2=O)cc1	-2.01% (inactive)
CC(=O)c1cccc(-c2ccc(CN3C(CC(C)C)C(=O)N(Cc4cn(CC5CCCCC5)nn4)CCS3(=O)=O)cc2)c1 (stereo unspecified)	22.9% (inactive)
